The nature of assay [1]: qHTS Assay for Identifying Gametocytocidal Compounds (AID 743244; active = well fitted curve in the direction sought with a large enough effect; an effect the other way counts as inactive or inconclusive;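 note: % is set by controls: 0 for no effect and ±100 for the full control effect; actives lower the fluorescent signal which means gametocytes are killed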). Conditions: P. falciparum 3D7 stage III-V gametocytes, alamarBlue, 72 h; max response: stronger effect = lower value. An outline of the steps:
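Stage III–V gametocytes of P. falciparum 3D7 were seeded at 20,000 cells/well onto pre-dispensed compounds. After 72 h, 37 °C, 5% CO2, alamarBlue was added for another 24 h.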
(In general: In qHTS, concentration-response curves come from the screen itself.)

Assay [2] in a line: qHTS profiling for inhibitors of Plasmodium falciparum (3D7) proliferation (AID 743322).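 Note: infected erythrocytes exposed to compound for 72 h before lysis; 100% = DMSO vehicle wells and 0% = 0.29 µM artemisinin.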 Conditions: P. falciparum 3D7 proliferation; at 28.7 µM (top of the series) unless noted. The method, boiled down: (§1)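 Parasite DNA was quantified by SYBR Green I fluorescence (ex 485, em 535 nm) after overnight lysis in saponin/Triton buffer at room temperature. Cultures at 0.3% parasitemia and 2.5% hematocrit were first exposed to compound for 72 h at 37 C; signals were normalised to artemisinin (0.29 uM) and vehicle wells.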

The nature of assay [3]: qHTS profiling for inhibitors of Plasmodium falciparum (DD2) proliferation (AID 743323). Conditions: lower = more inhibition; at 28.7 µM (top of the series) unless noted. An outline of the steps: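 1536-well qHTS; infected RBCs 0.3% parasitemia/2.5% Hct final; cpd 72 h 37 C 5% CO2; lysis buffer + SYBR Green I, o/n RT dark; FI 485/535; norm. to 0.29 uM artemisinin and DMSO, plate-stack corrected.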

Assay [4] can be described thus: qHTS profiling for inhibitors of Plasmodium falciparum (HB3) proliferation (AID 743324; active = well fitted curve in the direction sought with a large enough effect; an effect the other way counts as inactive or inconclusive;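 note: 100% = DMSO vehicle wells and 0% = artemisinin-treated control wells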). To be noted: Plasmodium falciparum HB3 blood-stage proliferation; at 28.7 µM (top of the series) unless noted. An outline of the steps:
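SYBR Green fluorescence (485 ex/535 em) of lysed cultures, incubated overnight at room temperature in the dark, quantifies parasite DNA. Infected erythrocytes at 0.3% parasitemia and 2.5% hematocrit were exposed 72 h; values normalized to DMSO and 0.29 uM artemisinin controls.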

Assay [5] in a line: qHTS profiling of the MIPE4 collection as inhibitors of Plasmodium falciparum (3D7) proliferation (AID 743344).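 Note: scaled between DMSO vehicle wells and 0.29 µM artemisinin as full inhibition.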 Conditions: P. falciparum 3D7 in erythrocytes, SYBR Green DNA fluorescence, 72 h; at 28.5 µM (top of the series) unless noted. An outline of the steps: as §1
A short description of assay [6]: qHTS profiling of the MIPE4 collection as inhibitors of Plasmodium falciparum (DD2) proliferation (AID 743345). To be noted: P. falciparum Dd2 in erythrocytes, SYBR Green DNA, 72 h; at 28.5 µM (top of the series) unless noted. An outline of the steps: as §1
Assay [7] is described as follows: qHTS profiling of the MIPE4 collection as inhibitors of Plasmodium falciparum (DD2) proliferation (Rep 2) (AID 743346). Conditions: P. falciparum Dd2 in erythrocytes, SYBR Green DNA, 72 h; at 28.5 µM (top of the series) unless noted. An outline of the steps:
as §1

Assay [8] in a line: qHTS profiling of the MIPE4 collection as inhibitors of Plasmodium falciparum (HB3) proliferation (AID 743347).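 Note: plate controls were DMSO vehicle wells for no effect and artemisinin wells for full effect.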 To be noted: P. falciparum HB3 in erythrocytes, SYBR Green DNA, 72 h; at 28.5 µM (top of the series) unless noted. The method, boiled down: as §1
The nature of assay [9]: Cell Proliferation Assay Versus the ED40515 IL2 Independent ATL cell lines (AID 1053194; calls by dose curve). Conditions: ED40515 IL2-independent ATL cells. The method, boiled down:
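CellTiter-Glo luminescence, read after 15 min at RT, gave viability of IL-2-free ED40515 cells (1000/well, RPMI plus 5% FBS) following 48 h drug exposure at 37C. Control wells held DMSO or 9.2 uM bortezomib.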

Assay [10] is described as follows: High-throughput drug toxicity screening in the BPDCN cell line Gen2.2 (AID 1224824).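 Note: cells exposed to compounds for 48 h before reading.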 Conditions: Gen2.2 BPDCN cells; at 45.8 µM (top of the series) unless noted. An outline of the steps: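 Gen2.2 cells (500/well) in phenol red-free RPMI with 10% FBS were exposed to compounds for 48 h at 37 °C, 5% CO2. Viability was read by CellTiter-Glo luminescence and normalized to DMSO (100%) and 9.2 uM bortezomib (0%).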

A short description of assay [11]: High-throughput drug toxicity screening in the BPDCN cell line Cal-1 (AID 1224825). Conditions: Cal-1 BPDCN cell viability, qHTS; at 45.8 µM (top of the series) unless noted. The method, boiled down: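 CellTiter-Glo luminescence after 48 h compound exposure; percent activity scaled with DMSO as 100% and bortezomib (9.2 uM final) as 0%. Cal-1 cells seeded at 500/well in RPMI, 10% FBS, no phenol red.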

The nature of assay [12]: qHTS assay for measurement of the activity of small molecule inhibitors on Zika virus induced Caspase-3 activity in human iPSC derived neural progenitor cells (hNPCs) (AID 1224857; active = well fitted curve in the direction sought with a large enough effect; an effect the other way counts as inactive or inconclusive; note: % of control where 0% means no effect; nearly all actives have a fitted effect of over 65% in size). The method, boiled down:
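Values are percent inhibition of virus-induced caspase-3/7 signal, scaled between uninfected cells and ZIKV-infected cells. Infection used 2 FFU/cell for 6 h after 1 h compound exposure.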

Assay [13] in a line: qHTS assay for measurement of the activity of small molecule inhibitors on Zika virus induced Caspase-3 activity in human astrocytoma cells (AID 1224859; active = well fitted curve in the direction sought with a large enough effect; an effect the other way counts as inactive or inconclusive;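 note: plate controls were ZIKV-infected untreated cells for no effect and uninfected cells for full effect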). An outline of the steps: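 Compound added 1 h pre-infection; ZIKV 2 FFU/cell on SNB-19 cells, 6 h, 37 C/5% CO2. Caspase-Glo 3/7 luminescence; values as % inhibition of ZIKV-induced caspase activity.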
Assay [14] can be described thus: qHTS Screen of the MIPE 4.0 Collection Against Ewings Sarcoma (RDES) (AID 1259252; active = well fitted curve in the direction sought with a large enough effect; an effect the other way counts as inactive or inconclusive; note: nearly all actives have a fitted effect of over 35% in size; note: potency is the fitted concentration of half-maximal effect). An outline of the steps: (§2)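 Viability screen: 48 h incubation at 37C, 95% humidity, 5% CO2 with serially titrated compound, followed by CellTiter-Glo readout.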
Assay [15] is described as follows: qHTS Screen of the MIPE 4.0 Collection Against Ewings Sarcoma (TC71) (AID 1259253; active = well fitted curve in the direction sought with a large enough effect; an effect the other way counts as inactive or inconclusive; note: nearly all actives have a fitted effect of over 40% in size; note: potency is the fitted concentration of half-maximal effect). The method, boiled down:
as §2

A short description of assay [16]: Cell Proliferation Assay Versus the ED40515 IL2 Dependent ATL cell lines (AID 1053195; calls by dose curve). To be noted: ED40515 IL2-dependent ATL cells. An outline of the steps: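 CellTiter-Glo luminescence (15 min, RT) measured viability after 48 hours at 37C; cells were ED40515 +IL2, 1000/well, in phenol red-free RPMI with 5% FBS. Controls: DMSO and 9.2 uM bortezomib.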
Assay [17] is described as follows: qHTS Screen of the MIPE 4.0 Collection Against Ewings Sarcoma (EW8) (AID 1259255; active = well fitted curve in the direction sought with a large enough effect; an effect the other way counts as inactive or inconclusive; note: nearly all actives have a fitted effect of over 35% in size; note: potency is the fitted concentration of half-maximal effect;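 for viability: 100% = DMSO-treated cells and 0% = medium-only wells without cells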). An outline of the steps: as §2

Values joined by “and” are separate entries in the source; they are usually repeats but may differ in a detail not shown here. Identical values can stand only once. Records with an inconclusive call do not appear. Active and inactive are the calls of the source. Unless noted, the rule behind the calls is not given here.

For the compound `O=C(c1cc(Cc2n[nH]c(=O)c3ccccc23)ccc1F)N1CCN(C(=O)C2CC2)CC1`, the max response in assay [1] is 10.8% (inactive). In assay [2], the remaining parasite growth % (stronger effect = lower value) was 88.8% and 97.4%. Moreover, the activity, percent of control in assay [3] was 97.9% and 99.7%. Moreover, in assay [4], the remaining proliferation (% of control), lower = more inhibition was 57.9% and 59.4%. The parasite growth, % of DMSO control in assay [5] is 23.5%. In assay [6], the parasite growth remaining, % of DMSO control (lower = more inhibition) is 92.7%. The compound further returned a parasite growth, % of control (lower = inhibition) in assay [7] of 44.7%. Further, the growth, % of control in assay [8] turned out to be 35.9%. Besides, the Potency in [9] was 16.6 µM (active); in assay [14] it was 8.33 µM (active); in assay [15], 10.5 µM (active). The cell viability, % of control (lower = more cytotoxic) in assay [10] came out at 71.5%. The viability (% of control) in assay [11] stood at 45.4%. Moreover, the Potency result in assay [12] and in [13] was “inactive” each time.

On to `OC[C@H](Cc1ccccc1)Nc1nc(Oc2ccc3c(c2)CCC3)nc2c1ncn2Cc1ccc(-c2ccccc2)cc1`, for which the max response in assay [1] is -2.93% (inactive). In addition, in assay [2], the remaining parasite growth % (stronger effect = lower value) came out at 6.42%. Also, the activity, percent of control in assay [3] was 5.17%. Besides, the remaining proliferation (% of control), lower = more inhibition in assay [4] is -0.578%. The parasite growth, % of DMSO control in assay [5] amounted to 33.7%. This compound also displayed a parasite growth remaining, % of DMSO control (lower = more inhibition) in assay [6] of 44.8%. The parasite growth, % of control (lower = inhibition) in assay [7] was 27%. Also, the growth, % of control in [8] was found to be 68.3%. The Potency was 4.69 µM (active) in assay [9], 13.2 µM (active) in assay [16] and 14.8 µM (active) in assay [14]. Besides, the cell viability, % of control (lower = more cytotoxic) in assay [10] is 408%. Also, in assay [11], the viability (% of control) was 56.2%. The Potency entry in assay [12] and in assay [13] was “inactive” throughout.

With `CS(=O)(=O)c1cccc(CNc2nc(Nc3ccc4c(c3)CCC(=O)N4)ncc2C(F)(F)F)c1`, in assay [2], the remaining parasite growth % (stronger effect = lower value) is 106%. In [3], the activity, percent of control came out at 108%. The remaining proliferation (% of control), lower = more inhibition in assay [4] stood at 101%. The compound also had a parasite growth, % of DMSO control in assay [5] of 12.1%. This compound had a parasite growth, % of control (lower = inhibition) in [7] of 28.9%. The same compound had a growth, % of control in [8] of 10.1%. The Potency in assay [9] was 4.69 µM (active); in assay [14], 20.9 µM (active); in [15], 16.6 µM (active); in assay [17], 13.2 µM (active). The cell viability, % of control (lower = more cytotoxic) in assay [10] was found to be 13.6%. In assay [11], this compound returned a viability (% of control) of 7.96%. Further, the Potency result in [12] and in [13] was “inactive” throughout.

Regarding `O=c1ncn2nc(Sc3ccc(F)cc3F)ccc2c1-c1c(Cl)cccc1Cl`, in assay [1], the max response was 5.63% (inactive). For the same compound, the remaining parasite growth % (stronger effect = lower value) in assay [2] came to 32.8%. Moreover, the activity, percent of control in assay [3] turned out to be 80.3%. The remaining proliferation (% of control), lower = more inhibition in assay [4] turned out to be 23.8%. In [5], this compound came in with a parasite growth, % of DMSO control of 17.6%. The compound further displayed a parasite growth remaining, % of DMSO control (lower = more inhibition) in assay [6] of 76.3%. In [7], this compound came in with a parasite growth, % of control (lower = inhibition) of 18.7%. In addition, in assay [8], the growth, % of control came out at 13.6%. Besides, the figures for the Potency in assay [9], in [16] and in assay [14] were 26.4 µM (active), 16.6 µM (active) and 20.9 µM (active), respectively. In addition, in assay [10], the cell viability, % of control (lower = more cytotoxic) worked out at 98.9%. This compound showed a viability (% of control) in assay [11] of 45.3%. The Potency result in assay [12] and in assay [13] was “inactive” in each case.

Regarding `NC(=O)c1ccc(I)c([N+](=O)[O-])c1`, the remaining parasite growth % (stronger effect = lower value) in assay [2] came out at 93.8%. The activity, percent of control in assay [3] was found to be 92.6%. Moreover, the remaining proliferation (% of control), lower = more inhibition in assay [4] was 77.5%. The parasite growth, % of DMSO control in assay [5] stood at 71.2%. The same compound yielded a parasite growth remaining, % of DMSO control (lower = more inhibition) in assay [6] of 97.1%. In addition, the parasite growth, % of control (lower = inhibition) in [7] was determined as 90.7%. Also, the growth, % of control in assay [8] amounted to 96%. Further, the Potency was 16.6 µM (active) in [9] and 37.2 µM (active) in assay [16]. In assay [10], the cell viability, % of control (lower = more cytotoxic) was 44.8%. Besides, the viability (% of control) in [11] came out at 40.1%. Also, the Potency result in assay [12], in assay [13], in assay [14], in [15] and in [17] was “inactive” in each case.

`Nc1nccc(-c2ccc3noc(-c4ccc(Cl)cc4)c3c2)n1`: the max response in assay [1] is -14.8% (inactive). In addition, in [2], the remaining parasite growth % (stronger effect = lower value) was 77.1%. The activity, percent of control in assay [3] was 76.1%. Moreover, the remaining proliferation (% of control), lower = more inhibition in [4] came out at 81.1%. Further, the parasite growth, % of DMSO control in [5] was found to be 85.1%. The parasite growth remaining, % of DMSO control (lower = more inhibition) in [6] was 92.5%. Besides, the parasite growth, % of control (lower = inhibition) in [7] was 79.2%. This compound also had a growth, % of control in assay [8] of 33.5%. Moreover, the Potency in assay [9] is 18.7 µM (active); in assay [16], 23.5 µM (active); in [14], 5.9 µM (active). Further, in [10], the cell viability, % of control (lower = more cytotoxic) is 68.4%. The compound further gave a viability (% of control) in [11] of 46.9%. Besides, the Potency result in assay [12] and in [13] was “inactive” each time.

The record behind these values is PubChem BioAssay (NCATS).
